Source: PubChem BioAssay (NCI)
This is part of a sample that, as a whole, favours compounds with a hit. Of some 83,000 tested, about 20% had one in any assay.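 Compound tested at a single concentration for 48 hours in 96-well plates; a percent growth value below 10 was scored as active.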 Activity calls are given as the source filed them.

Tested on: MDA-MB-468 breast
Assay: NCI-60 one-dose screen, 48 h (100 = growth as untreated, 0 = no growth, -100 = all killed)
Details: 10 µM unless noted

Compound	growth
COc1ccc(-c2ccc3cc(C(=O)Nc4ccc(O)c(C(=O)/C=C/c5cc(OC)c(OC)c(OC)c5)c4)ccc3c2)cc1	82.2% (inactive)
CCN(CC)CCCC(C)Nc1c2ccc(C)cc2nc2ccc(OC)cc12 (centres undefined)	-65.1% (active)
C#Cc1nc(C(=O)NCCCCCCC(=O)NO)cs1	-33.8% (active)
O=C(CS)OCC(COC(=O)CS)(COC(=O)CS)COC(=O)CS	78.8% (inactive)
Nc1ncc(-c2ccc(NS(=O)(=O)c3ccc(Cl)c(Cl)c3)cc2)[nH]1	90.1% (inactive)
O=C(CCN1CCCC1)c1ccc([N+](=O)[O-])cc1	85.3% (inactive)
OC(CNC1CCCC1)Cn1c2ccccc2c2ccccc21 (centres undefined)	-21.2% (active)
c1ccc2c(Nc3cccc4ccccc34)cccc2c1	61.8% (inactive)
COc1ccc(COC=O)cc1	114% (inactive)
O=C(NCCNc1nccc(-c2c(-c3cccc(O)c3)nc3sccn23)n1)c1cccc(C(F)(F)F)c1	70.5% (inactive)
Oc1ccc(C#CCOc2ccccc2)cc1CNCCN(Cc1ccccn1)Cc1ccccn1	-10.4% (active)
Cc1c(Cc2ccccc2)c(=O)oc2c(C)c(OCc3n[nH]c(=S)o3)ccc12	77.7% (inactive)
N#Cc1c(NCc2ccccc2I)sc2c1CCCCC2	97.1% (inactive)
COC1C(O)CC(OC2CC(OC3CC(O[C@@H]4C(=O)c5c(cc6cc(OC7CC(OC8CC(O)C(O)C(C)O8)C(O)C(C)O7)c(C)c(O)c6c5O)CC4[C@H](OC)[C@@H](O)C(C)=O)OC(C)C3O)OC(C)C2O)OC1C (some centres undefined)	-40.1% (active)
